Experimental data reported in PubChem BioAssay (NCATS).
Inconclusive results are not listed. Calls of active or inactive are those of the source. Calls follow the shape of the dose curve; as a rule, active = well fitted curve in the direction sought with a large enough effect; inconclusive = small, poorly fitted or top-dose-only effect, or another doubt; inactive = no such curve, though single readings can be large or run the other way.

These compounds were tested against Nuclear receptor subfamily 1 group I member 3 (Homo sapiens) (UniProt Q14994) (assay: Primary qHTS for antagonist of constitutive androstane receptor (CAR) against the NCATS DSHEA and TCM libraries (AID 1794836)). Details: CAR reporter cell assay, antagonist mode, luciferase; series mostly up to 40 µM; activity change, negative = inhibition: at the top concentration.
Chain of Nuclear receptor subfamily 1 group I member 3 (Homo sapiens) (Q14994 whole entry, looked up): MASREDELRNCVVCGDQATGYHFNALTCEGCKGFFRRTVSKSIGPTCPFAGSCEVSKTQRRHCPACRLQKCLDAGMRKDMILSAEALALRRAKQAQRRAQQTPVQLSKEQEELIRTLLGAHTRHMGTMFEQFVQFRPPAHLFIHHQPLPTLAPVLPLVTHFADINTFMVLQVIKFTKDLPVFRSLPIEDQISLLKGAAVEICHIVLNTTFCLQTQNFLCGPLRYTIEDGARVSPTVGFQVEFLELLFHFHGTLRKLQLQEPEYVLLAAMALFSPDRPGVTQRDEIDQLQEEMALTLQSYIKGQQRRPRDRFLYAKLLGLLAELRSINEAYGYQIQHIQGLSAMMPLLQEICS
Summary of the method: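 HepG2 cells stably carrying hCAR and a CYP2B6 luciferase reporter (2,500 cells/well) attached for 5 h, then received compounds with 48 uM CITCO for 24 h at 37C. ONE-Glo luminescence read antagonism; CellTiter-Fluor (405/540 nm) gave viability.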

SMILES | activity change, negative = inhibition
Nc1ccc(C(=O)O)cc1 | -5.05% (inactive)
CCCCCCCCCCCCCCCC(=O)O | -16.6% (inactive)
Cc1ccc(C(C)C)c(O)c1 | -18.9% (inactive)
CC(C)=CCC[C@@](C)(O)[C@H]1CC=C(C)CC1 | -25% (inactive)
NNC(=O)c1ccncc1 | -20.4% (inactive)
O=C(O)CCCC[C@@H]1SC[C@@H]2NC(=O)N[C@@H]21 | -16.6% (inactive)
C=CCc1ccc(O)c(OC)c1 | -22.1% (inactive)
O=C(O)c1cc(O)c(O)c(O)c1 | 7.6% (inactive)
